Screens from PubChem.
Rab9 prom act: activators of Rab9 promoter | AID 485297 | Potency, µM (highest dose often 9.22 µM), most hits filed as activators | Huh7 Rab9 promoter-luciferase reporter, luminescence, 24 h | 320,000 compounds, 2.8% hits; note: nearly all actives have a fitted effect of over 60% in size
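Quantitative HTS format; Huh7 Rab9-luciferase reporter cells (1500/well) receive compound 2 h post-plating, incubate 24 h at 37 °C, then get luciferase reagent for 10 min before luminescence reading.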
NPC1 promoter act: NPC1 promoter activation. Huh7 NPC1 promoter luciferase reporter, 24 h. Potency, µM (series often up to 9.22 µM), usual class: activators. 320,000 compounds, 2.4% hits. AID 485313; note: nearly all actives have a fitted effect of over 60% in size
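Stably transfected Huh7 (NPC1 promoter→luciferase), 1500 cells/well in Opti-MEM + 10% FBS, 2 h settle, then compound 24 h at 37 °C. Luminescence after 10 min with Amplite reagent.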
FLuc counter: counter-screen for miR-21 project: firefly luciferase inhibitors or activators; purified FLuc, Km substrates, luminescence inhibition; P08659; Potency, µM (top dose mostly 57.5 µM), hits mostly inhibitors; AID 588342; 360,000 compounds, 6.9% hits; note: nearly all actives have a fitted effect of over 55% in size
Target sequence (P08659 whole entry, looked up): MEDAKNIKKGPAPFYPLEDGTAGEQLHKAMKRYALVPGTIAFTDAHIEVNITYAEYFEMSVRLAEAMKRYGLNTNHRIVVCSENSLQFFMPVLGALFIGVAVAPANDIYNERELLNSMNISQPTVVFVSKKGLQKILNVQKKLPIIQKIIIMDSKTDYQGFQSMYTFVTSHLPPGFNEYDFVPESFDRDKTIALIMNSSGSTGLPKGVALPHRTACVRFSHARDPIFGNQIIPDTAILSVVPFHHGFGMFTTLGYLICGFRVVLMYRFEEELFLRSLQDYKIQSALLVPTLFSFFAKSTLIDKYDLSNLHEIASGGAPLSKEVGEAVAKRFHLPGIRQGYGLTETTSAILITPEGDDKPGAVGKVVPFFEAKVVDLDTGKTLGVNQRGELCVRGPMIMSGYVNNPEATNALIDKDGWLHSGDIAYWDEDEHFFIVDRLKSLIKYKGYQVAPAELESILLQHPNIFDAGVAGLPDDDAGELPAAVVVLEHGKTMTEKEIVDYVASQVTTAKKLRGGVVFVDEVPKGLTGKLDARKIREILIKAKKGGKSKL
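Biochemical qHTS of compounds, final roughly 60 µM downward over six points, against 10 nM purified firefly luciferase using Km concentrations of substrates (10 uM D-luciferin, 10 uM ATP) in Tris acetate pH 7.5 buffer; luminescence output.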
SMN2 splice enh: enhancers of SMN2 splice variant expression; HEK293 SMN2-luciferase splicing reporter, luminescence, 30-36 h; Potency, µM (series often up to 46.1 µM), hits mostly activators; 210,000 compounds, 2.8% hits; AID 1458; note: nearly all actives have a fitted effect of over 55% in size
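HEK293 cells carry an SMN2 minigene-luciferase reporter in which exon 7 inclusion puts luciferase in frame. Cells were seeded at 2000 cells/well, attached for 10-12 hours, then exposed to compounds for 30-36 hours at 37C before ONE-Glo luminescence.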
uPA surface inh: inhibitors of cell surface uPA generation; cell surface uPA generation assay, qHTS; Potency, µM (doses to about 38.3 µM), usual class: inhibitors; 330,000 compounds, 0.31% hits; AID 540303; active = well fitted inhibition curve with a large enough effect; inconclusive = small, poorly fitted or top-dose-only effect; inactive = no such curve, though single readings can be large or run the other way; tested in mouse RAW 264.7 cells; note: nearly all actives have a fitted effect of over 55% in size
ELG1 genotoxic: inducers of genotoxicity in HEK293T ELG1-luciferase cells. HEK293T ELG1-luciferase reporter, luminescence, 16 h. Potency, µM (highest dose often 46 µM), usual class: activators. 330,000 compounds, 1.3% hits; note: nearly all actives have a fitted effect of over 60% in size
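Quantitative HTS format in 1536-well plates. HEK293T ELG1-luciferase reporter cells receive test compound and are incubated 16 hr at 37 °C, 5% CO2; ONE-Glo added, 30 min room temperature, then luminescence read.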
Numbers stand for hits; [ ] = dose if it differs, or a comment. In the library only some 7.3% were active in any assay of this set; here they are far more common. Unless noted, calls come from the whole dose curve; as a rule, active = well fitted curve in the direction sought with a large enough effect; inconclusive = small, poorly fitted or top-dose-only effect, or another doubt; inactive = no such curve, though single readings can be large; an effect the other way counts as inactive or inconclusive.

What do the screens show for `Cc1cc(Nc2ccccc2)n(-c2ccccc2)n1`?
Rab9 prom act: inactive; NPC1 promoter act: inactive; FLuc counter: inactive; SMN2 splice enh: inactive; uPA surface inh: inactive; ELG1 genotoxic: inactive

How did Cc1ccc(OCC(=O)Nc2nnc(SCc3cc(=O)n4cc(C)ccc4n3)s2)cc1 do in these assays?
FLuc counter: inactive

Results for COc1ccc2c(c1)CCC/C2=N/OC(=O)c1ccccc1OC ?
Rab9 prom act: inactive; NPC1 promoter act: inactive; FLuc counter: 13µM; SMN2 splice enh: inactive; uPA surface inh: inactive; ELG1 genotoxic: inactive

Results for CSc1ccc(CCNC(=O)c2ccc3c(Cl)c4c(nc3c2)CCCC4)cc1 ?
FLuc counter: inactive; SMN2 splice enh: inactive

What do the screens show for `Cn1c(CNc2ccc(F)cc2)nc2ccccc21`?
Rab9 prom act: 2.2µM; NPC1 promoter act: 2.2µM; FLuc counter: 9.5µM; uPA surface inh: inactive; ELG1 genotoxic: 16µM

How did COc1ccc(NC(=O)c2cc(-c3ccco3)on2)cc1 do in these assays?
Rab9 prom act: inactive; NPC1 promoter act: inactive; FLuc counter: inconclusive; SMN2 splice enh: inconclusive; uPA surface inh: inactive; ELG1 genotoxic: inactive

Results for Nc1nc(CN2CCN(c3ccccc3F)CC2)nc(Nc2ccc3c(c2)OCCO3)n1 ?
Rab9 prom act: inactive; NPC1 promoter act: inactive; FLuc counter: inactive; SMN2 splice enh: inactive; ELG1 genotoxic: inactive

How did CCOc1cc(/C=C2\C(=O)N(CCC#N)N=C2C)ccc1OCC(N)=O do in these assays?
Rab9 prom act: inactive; NPC1 promoter act: inactive; FLuc counter: inactive; SMN2 splice enh: inactive; uPA surface inh: inactive; ELG1 genotoxic: inactive

What do the screens show for `Cc1ccc(O)c(/C=N/NC(=O)c2[nH]ncc2Br)c1`?
Rab9 prom act: inconclusive; NPC1 promoter act: inconclusive; FLuc counter: 4.3µM; SMN2 splice enh: inactive[1.84 µM]; uPA surface inh: inactive; ELG1 genotoxic: 16µM

What do the screens show for `Cc1ccc(/C=N/NC(=O)c2cccc(NC(=O)c3ccccc3Cl)c2)o1`?
Rab9 prom act: inactive; NPC1 promoter act: inactive; FLuc counter: 17µM; uPA surface inh: inactive; ELG1 genotoxic: inactive

How did COc1ccccc1NC(=O)COC(=O)/C=C/c1ccc2c(c1)OCO2 do in these assays?
Rab9 prom act: inactive; NPC1 promoter act: inactive; FLuc counter: 11µM; SMN2 splice enh: inactive; uPA surface inh: inactive; ELG1 genotoxic: inconclusive

Results for O=C(N/N=C/c1cccc2nccnc12)c1ccccc1O ?
Rab9 prom act: inactive; NPC1 promoter act: inactive; FLuc counter: 10.7µM; uPA surface inh: inactive; ELG1 genotoxic: inactive

How did CCc1cc(C(=O)NNC(=S)NC2CCCCC2)cs1 do in these assays?
Rab9 prom act: 3.55µM; NPC1 promoter act: 3.55µM; FLuc counter: inactive; uPA surface inh: inactive; ELG1 genotoxic: inactive

What do the screens show for `O=C(N/N=C/c1cc(Cl)cc(Cl)c1O)c1ccncc1`?
Rab9 prom act: inactive; NPC1 promoter act: inactive; FLuc counter: inactive; uPA surface inh: 3.2µM; ELG1 genotoxic: inactive

What do the screens show for `O=C(NCc1ccco1)/C(=C/C=C/c1ccccc1)NC(=O)c1ccco1`?
Rab9 prom act: inactive; NPC1 promoter act: inactive; FLuc counter: inactive; SMN2 splice enh: inactive; uPA surface inh: inactive; ELG1 genotoxic: inactive

What do the screens show for `CCOc1ccc(CNC(=O)c2ccc(NC(=O)C3=CSCCO3)cc2)cc1`?
Rab9 prom act: inactive; NPC1 promoter act: inactive; FLuc counter: inactive; uPA surface inh: inactive; ELG1 genotoxic: inactive[9.26 µM]

How did COC(=O)c1sccc1NC(=O)CC1C(=O)NCCN1C(=O)Nc1ccc(C(F)(F)F)cc1 (configuration not stated) do in these assays?
Rab9 prom act: inactive; NPC1 promoter act: inactive; FLuc counter: inactive; uPA surface inh: inactive; ELG1 genotoxic: inactive

Results for O=c1[nH]c2cc3c(cc2cc1CN(Cc1ccco1)C(=S)NCC1CCCO1)OCCO3 (configuration not stated) ?
Rab9 prom act: inactive; NPC1 promoter act: inactive; FLuc counter: inactive; uPA surface inh: 13µM; ELG1 genotoxic: inactive

Results for COc1ccc(-c2nc(CSCC(=O)N3CCN(c4ccccc4)CC3)c(C)o2)cc1 ?
FLuc counter: inactive; SMN2 splice enh: inactive

What do the screens show for `CCOC(=O)C1(Cc2cccc(OC)c2)CCCN(C(=O)CCN2CCCO2)C1` (configuration not stated)?
Rab9 prom act: 3.2µM; NPC1 promoter act: 3.5µM; FLuc counter: 15µM; uPA surface inh: inactive; ELG1 genotoxic: 23µM

How did O=S(=O)(Nc1cccc(-c2ccc(N3CCCC3)nn2)c1)c1cc(F)ccc1F do in these assays?
FLuc counter: 6µM

What do the screens show for `CCc1nnc(NC(=O)CSc2nc(C)cc(C)c2C#N)s1`?
Rab9 prom act: 0.501µM; NPC1 promoter act: inconclusive; FLuc counter: inconclusive; SMN2 splice enh: 11.2µM; uPA surface inh: inactive; ELG1 genotoxic: inconclusive

Results for Cc1ccccc1Nc1nc(N)nc(CSc2ccc(F)cc2)n1 ?
Rab9 prom act: 3.2µM; NPC1 promoter act: 2.5µM; FLuc counter: 11µM; uPA surface inh: inactive; ELG1 genotoxic: 8.2µM

How did COc1ccc(/C=N/Nc2nc(C(=O)O)cs2)cc1 do in these assays?
Rab9 prom act: inconclusive; NPC1 promoter act: inconclusive; FLuc counter: 0.67µM; uPA surface inh: inactive; ELG1 genotoxic: inactive

What do the screens show for `CCc1ccc(C(=O)CSc2n[nH]c(-c3ccncc3)n2)cc1`?
Rab9 prom act: inactive; NPC1 promoter act: inactive; FLuc counter: 24µM; SMN2 splice enh: inactive; uPA surface inh: inactive; ELG1 genotoxic: inactive

How did CN(Cc1ccccc1)C(=O)C1CCC(CNS(=O)(=O)c2ccc3c(c2)CCCC(=O)N3)CC1 (configuration not stated) do in these assays?
FLuc counter: inactive

How did O=C(Cc1cccs1)NC1CC(=O)N(c2cccc(F)c2)C1 (configuration not stated) do in these assays?
FLuc counter: inactive

What do the screens show for `Cc1ccc(C)c(CNC(=O)c2ccc3c(c2)nc2n3CCCCC2)c1`?
FLuc counter: 15.1µM

What do the screens show for `Cc1cnc(C(=O)Nc2ccc(C(=O)N(C)C3CCCCC3)cc2)cn1`?
Rab9 prom act: inactive; NPC1 promoter act: inactive; FLuc counter: inactive; SMN2 splice enh: inactive; ELG1 genotoxic: inactive

What do the screens show for `COc1cccc(NC(=O)C2COc3ccccc3O2)c1` (configuration not stated)?
Rab9 prom act: inactive; NPC1 promoter act: inconclusive; FLuc counter: 27µM; uPA surface inh: inactive; ELG1 genotoxic: inconclusive

Results for Cc1ccc(N/C=C2\CCCCC2=O)c(C)c1 ?
Rab9 prom act: inactive; NPC1 promoter act: inactive; FLuc counter: inconclusive; SMN2 splice enh: inactive; uPA surface inh: inactive; ELG1 genotoxic: inactive

Results for CC(C)NC(=O)CC(=O)Nc1ccc2nc3n(c(=O)c2c1)CCCCC3 ?
FLuc counter: inactive; SMN2 splice enh: inactive

What do the screens show for `Cc1ccc(S(=O)(=O)Oc2ccccc2/C=N/O)cc1`?
Rab9 prom act: inactive; NPC1 promoter act: inactive; FLuc counter: inactive; SMN2 splice enh: inactive; uPA surface inh: inactive; ELG1 genotoxic: inactive
